Source: PubChem BioAssay AID372 (MTDP, 2006)
Hit rate of the full screen: of about 100,000 compounds, about 770 (0.77%) were called active. The sample holds actives, similar compounds and a random draw of the others, so the mix is not that of the screen. Rule as the data show it: active = inhibition above about 50%; inactive = the rest.

The compounds below were run against Gag-Pol polyprotein (Human immunodeficiency virus type 1 group M subtype B (isolate HXB2)) (UniProt P04585) (assay: RNase H inhibition, HIV 1 Gag Pol polyprotein, FRET biochemical assay, screening (AID 372)). Details: HIV-1 RT RNase H, FRET RNA/DNA substrate fluorescence; at 10 µM; active compounds read high.

SMILES | inhibition
Cc1ccc([N+](=O)[O-])cc1NC(=O)COc1ccc(Cl)cc1C | 13% (inactive)
Cc1ccc(C(=O)COC(=O)c2cccc(N3C(=O)C4C5C=CC(C6CC56)C4C3=O)c2)cc1 (stereo not drawn) | 9% (inactive)
CCOc1cc(C(=O)Nc2ccc(NC(=O)c3cc4ccccc4o3)c(OC)c2)cc(OCC)c1OCC | 11% (inactive)
O=C1C(Cl)=CC(=NS(=O)(=O)c2ccc(Cl)cc2)C=C1Cl | 28% (inactive)
CCc1ccccc1NC(=O)c1ccc(CN2CCc3ccccc3C2)cc1 | 7% (inactive)
O=C(N=Nc1c(O)[nH]c2ccc(Br)cc12)C1COc2cc3ccccc3cc2O1 (stereo not drawn) | 4% (inactive)
COc1cc(C(=S)N2CCCCC2)cc(Br)c1O | 37% (inactive)
Cc1cccc(-c2nc(-c3cccnc3)no2)c1 | 27% (inactive)
Cc1ccc2oc(-c3ccc(C)c(NC(=O)Cc4ccccc4)c3)nc2c1 | 18% (inactive)
CC12c3ccccc3C(C)(c3ccccc31)C1C(=O)NC(=O)C12 (stereo not drawn) | 3% (inactive)
Cn1c(O)c(C(=NCc2ccccc2)c2ccccc2)c(=O)n(C)c1=O | 8% (inactive)
Cc1cc(OCc2nc(-c3ccc(Cl)cc3Cl)no2)ccc1Br | 7% (inactive)
Cc1oc2ccc(OCc3ccc([N+](=O)[O-])cc3)cc2c1C(=O)OC(C)C | 13% (inactive)
N=C1S/C(=C\c2ccc3c(c2)OCO3)C(=O)N1c1ccc(F)cc1 | 43% (inactive)
O=C1c2ccccc2C(=O)N1CCc1nc2ccccc2c(=O)n1-c1ccc(Br)cn1 | 40% (inactive)
Cc1cc2ncn(S(=O)(=O)c3ccc(Cl)c([N+](=O)[O-])c3)c2cc1C | 23% (inactive)
Oc1ccc2c(c1)C1CCCCC1(N1CCCCC1)O2 (stereo not drawn) | 0% (inactive)
CCc1ccc(C2Nc3ccc4ccccc4c3C3=C2C(=O)CC(C)(C)C3)cc1 (stereo not drawn) | 19% (inactive)
COc1ccc(C(=O)Nc2ccc(NC(=O)c3ccc(NC(=O)c4ccc(OC)cc4)cc3)cc2)cc1 | 8% (inactive)
CCc1ccc(OCCN2CCOCC2)cc1 | 50% (active)

SMILES | inhibition
CCOC(=O)c1c(NC(=O)c2sc3cc(C)ccc3c2Cl)sc(C(N)=O)c1C | 10% (inactive)
Oc1ccc(/C=N/N=C/c2ccc(O)c(O)c2)cc1O | 69% (active)
CCCC1CCC(c2ccc(OCC)cc2)=CC1=O (stereo not drawn) | 8% (inactive)
Cc1sc2nc(-c3ccccc3)[nH]c(=O)c2c1C | 10% (inactive)
Cc1cccc(/C=N/NC(=O)c2cc(O)cc(O)c2)c1 | 0% (inactive)
COc1ccc(Br)cc1/C=C/C(=O)Nc1ccc(O)c(-c2nc3ccccc3o2)c1 | 14% (inactive)
COc1ccc(C(=O)NNC(N)=S)cc1 | 0% (inactive)
COC(=O)c1cc(NC(=S)NC(=O)c2ccc(C)cc2)cc(C(=O)OC)c1 | 54% (active)
Cc1ccc2nc(-c3ccc(NC(=O)c4ccc5ccccc5c4)cc3)oc2c1 | 59% (active)
CCCOc1ccccc1C1C(C(=O)OCC2CCCO2)=C(C)NC2=C1C(=O)CCC2 (stereo not drawn) | 6% (inactive)
NNC(=O)c1cc(C(=O)O)nc2ccc(Br)cc12 | 6% (inactive)
CN(c1ccc(C(=O)N2CCCC2)cc1)S(=O)(=O)c1ccccc1 | 5% (inactive)
Cc1cc(C=C2C(=O)NC(=S)NC2=O)c(C)n1-c1cccc(Cl)c1 | 28% (inactive)
CC(C)c1ccc(OCC(=O)Nc2ncc(S(=O)(=O)c3ccc([N+](=O)[O-])cc3)s2)cc1 | 58% (active)
O=C(Nc1ccc2ccccc2c1)C1CCCCC1 | 2% (inactive)
O=C(CCSc1nc2ccccc2s1)Nc1ccccc1C(F)(F)F | 13% (inactive)
CCOc1cc(C(=O)Nc2ccc(-c3nc4ccc(C)cc4o3)cc2)cc(OCC)c1OCC | 10% (inactive)
CCOC(=O)c1ccc(N=Cc2ccc3c(c2)OCO3)cc1 | 4% (inactive)
O=C(N/N=C/c1ccc(O)cc1)c1ccc([N+](=O)[O-])cc1 | 0% (inactive)
CC(=O)c1cccc(NC(=O)CC2S/C(=N\N=C(/C)C(C)(C)C)NC2=O)c1 (stereo not drawn) | 7% (inactive)

SMILES | inhibition
Cc1ccc2c(c1)C1C=CCC1C(C(=O)O)N2 (stereo not drawn) | 27% (inactive)
Cc1ccc(C)n1-c1ccc(OCC(=O)O)cc1 | 54% (active)
Cc1ccc(NCCCC(=O)N/N=C/c2cccs2)cc1 | 12% (inactive)
O=C(NCCO)C(=O)Nc1ccccc1 | 0% (inactive)
COc1ccc(-c2csc(/C(C#N)=C\Nc3cccc(Cl)c3Cl)n2)cc1OC | 51% (active)
CC1=NN(c2cccc(Cl)c2)C(=O)/C1=C/c1ccc(-c2ccccc2[N+](=O)[O-])o1 | 1% (inactive)
Oc1cccc(/C=N/Nc2nc(-c3ccc(Br)cc3)cs2)c1 | 16% (inactive)
CCCN1C(=O)/C(=C\c2cccc(Cl)c2)SC1=S | 19% (inactive)
COc1ccc(NC(=O)c2c(-c3c(Cl)cccc3Cl)noc2C)c([N+](=O)[O-])c1 | 1% (inactive)
O=C1N/C(=N\N=C\c2ccccc2O)SC1Cc1ccc(Br)cc1 (stereo not drawn) | 16% (inactive)
CC1=C(C)/C(=N\S(=O)(=O)c2ccc(C)cc2)C=C(N2CCOCC2)C1=O | 19% (inactive)
CCOc1ccc(C(=O)NCc2ccco2)cc1OCC | 50% (active)
CCn1c2ccccc2c2cc(NC(=O)COc3ccccc3Cl)ccc21 | 7% (inactive)
Oc1ccccc1/C=N/n1c(-c2ccccc2)n[nH]c1=S | 11% (inactive)
CCOc1ccccc1NC(=O)CSCc1ccccc1Cl | 51% (active)
Fc1ccc(/C=N/c2ncn[nH]2)cc1 | 6% (inactive)
O=C(c1c(Cl)cccc1Cl)N1CCN(c2ccc(Cl)cc2)CC1 | 9% (inactive)
Cc1ccc(-c2nc(N/N=C/c3ccccc3)c3ccccc3n2)cc1 | 10% (inactive)
